Data as given in PubChem BioAssay (NCATS).
Inconclusive results are not listed. Calls of active or inactive are those of the source. Calls follow the shape of the dose curve; as a rule, active = well fitted inhibition curve with a large enough effect; inconclusive = small, poorly fitted or top-dose-only effect; inactive = flat fitted curve, though single readings scatter. Peptide text beside a SMILES is read from it.

test system: CP238; experiment: qHTS profiling for inhibitors of Plasmodium falciparum proliferation (AID 504749); also: nearly all actives have a fitted effect of over 60% in size; conditions: P. falciparum in erythrocytes, SYBR Green DNA, 72 h; series mostly up to 12.8 µM
Summary of the method: (§1)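 P. falciparum-infected erythrocytes (0.3% parasitemia, 2.5% hematocrit final) were exposed to compounds for 72 h at 37 C in 5% CO2, then lysed with SYBR Green buffer overnight at room temperature; parasite DNA fluorescence was normalized to artemisinin and DMSO controls.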
Potency is read from the fitted curve at half-maximal effect.

Potency, inactive:
CCC(C)C(=O)OC1CCC=C2C=CC(C)C(CCC3CC(O)CC(=O)O3)[C@@H]21 (some centres undefined)
C[C@]1(c2ccccc2)OC(C(=O)O)=CC1=O
OCC1OC([S-])[C@H](O)C(O)C1O.[Au+] (some centres undefined)
COC(=O)N/N=C/C1=C[N+](=O)c2ccccc2[N+]1=O
CN1CC(=O)N=C1N
CNC1CC(N)[C@H](O)[C@@H](O[C@@H]2OC(CO)C3OC4(OC(C(N)CO)C(O)C(O)C4O)O[C@@H]3[C@H]2O)C1O (some centres undefined)
CC(=O)N[C@@H]1C(O)OC(CO)C(O)C1O (some centres undefined)
CCC(CCC(C)C1CCC2C3CC=C4CC(O)CC[C@@]4(C)C3CC[C@@]12C)C(C)C (some centres undefined)
O=C1OC(CO)C(O)C(O)C1O (centres undefined)
CCCC(=O)O[C@]1(C(=O)CO)CCC2[C@@H]3CCC4=CC(=O)CC[C@]4(C)C3C(O)C[C@]21C (some centres undefined)
COC(=O)C(Cc1ccccc1)NC(=O)C(N)CC(=O)O (stereo not drawn) (H-Asp-Phe-OMe; configuration not given here)
CC[C@@]12CCCN3CCc4c(n(c5ccccc45)[C@](O)(C(=O)OC)C1)C32 (some centres undefined)
CC1(C)SC2C(N3C(=O)C(c4ccccc4)NC3(C)C)C(=O)N2C1C(=O)O (centres undefined)
CC1CCC(C(C)C)C(=O)C1 (centres undefined)
CC(=O)N[C@H](CC(C)C)C(=O)O
CC(C)C1CCC(C(=O)NC(Cc2ccccc2)C(=O)O)CC1 (centres undefined)
COc1ccc2cc(C(C)CO)ccc2c1 (centres undefined)
CNC1C(OC2C(O[C@@H]3C(O)C(O)[C@@H](N=C(N)N)C(O)C3N=C(N)N)OC(C)[C@@]2(O)CO)OC(CO)C(O)C1O (some centres undefined)
CC1C2CCC3C4CC=C5CC(N(C)C)CC[C@@]5(C)C4CC[C@@]32CN1C (some centres undefined)
C[C@]12C=CC(=O)C=C1CCC1C2C(O)C[C@]2(C)C1CC[C@]2(O)C(=O)CO (some centres undefined)
COc1ccc2c(c1)N(C[C@@H](C)CN(C)C)c1ccccc1S2
CCOC(=O)C1=CC(OC(CC)CC)C(NC(C)=O)C(N)C1 (centres undefined)
CN(C)CCc1c[nH]c2ccc(CC3COC(=O)N3)cc12 (centres undefined)
NCC1CCC(N)C(O[C@@H]2C(O)[C@H](O[C@H]3OC(CO)C(O)C(N)C3O)[C@@H](N)C[C@H]2N)O1 (some centres undefined)
OCC1O[C@H](OC2C(CO)O[C@@](O)(CO)C2O)C(O)C(O)C1O (some centres undefined)
CC1(C)OC2CO[C@]3(COS(N)(=O)=O)OC(C)(C)OC3C2O1 (some centres undefined)
CC(=O)OC1CCC2C3CCc4cc(O)ccc4C3CCC12C (centres undefined)
CN(C)CCCOC1C(C(O)CO)OC2OC(C)(C)O[C@@H]21 (some centres undefined)

Potency, active:
COC1C=CO[C@@]2(C)Oc3c(C)c(O)c4c(O)c(c(C=NN5CCN(C)CC5)c(O)c4c3C2=O)NC(=O)/C(C)=C\C=CC(C)C(O)[C@@H](C)C(O)C(C)[C@H](OC(C)=O)C1C (some centres undefined) 3550 nM
COc1ccc(CC(N)C(=O)NC2C(CO)OC(n3cnc4c(N(C)C)ncnc43)C2O)cc1 (centres undefined) 794 nM
COc1ccc2cc1Oc1ccc(cc1)CC1c3c(cc4c(c3Oc3cc5c(cc3OC)CCN(C)C5C2)OCO4)CCN1C (centres undefined) 7080 nM
COc1cc(C2c3cc4c(cc3C(O[C@@H]3OC5COC(c6cccs6)OC5C(O)C3O)C3COC(=O)C23)OCO4)cc(OC)c1O (some centres undefined) 2000 nM

test system: CP247; experiment: as above; conditions: P. falciparum in erythrocytes, SYBR Green DNA, 72 h; series mostly up to 12.8 µM
Summary of the method: as §1

Potency, inactive:
CCC(C)C(=O)OC1CCC=C2C=CC(C)C(CCC3CC(O)CC(=O)O3)[C@@H]21 (some centres undefined)
C[C@]1(c2ccccc2)OC(C(=O)O)=CC1=O
OCC1OC([S-])[C@H](O)C(O)C1O.[Au+] (some centres undefined)
COC(=O)N/N=C/C1=C[N+](=O)c2ccccc2[N+]1=O
CN1CC(=O)N=C1N
CNC1CC(N)[C@H](O)[C@@H](O[C@@H]2OC(CO)C3OC4(OC(C(N)CO)C(O)C(O)C4O)O[C@@H]3[C@H]2O)C1O (some centres undefined)
CC(=O)N[C@@H]1C(O)OC(CO)C(O)C1O (some centres undefined)
CCC(CCC(C)C1CCC2C3CC=C4CC(O)CC[C@@]4(C)C3CC[C@@]12C)C(C)C (some centres undefined)
O=C1OC(CO)C(O)C(O)C1O (centres undefined)
CCCC(=O)O[C@]1(C(=O)CO)CCC2[C@@H]3CCC4=CC(=O)CC[C@]4(C)C3C(O)C[C@]21C (some centres undefined)
COC(=O)C(Cc1ccccc1)NC(=O)C(N)CC(=O)O (stereo not drawn) (H-Asp-Phe-OMe; configuration not given here)
CC[C@@]12CCCN3CCc4c(n(c5ccccc45)[C@](O)(C(=O)OC)C1)C32 (some centres undefined)
CC1(C)SC2C(N3C(=O)C(c4ccccc4)NC3(C)C)C(=O)N2C1C(=O)O (centres undefined)
CC1CCC(C(C)C)C(=O)C1 (centres undefined)
CC(=O)N[C@H](CC(C)C)C(=O)O
CC(C)C1CCC(C(=O)NC(Cc2ccccc2)C(=O)O)CC1 (centres undefined)
COc1ccc2cc(C(C)CO)ccc2c1 (centres undefined)
CNC1C(OC2C(O[C@@H]3C(O)C(O)[C@@H](N=C(N)N)C(O)C3N=C(N)N)OC(C)[C@@]2(O)CO)OC(CO)C(O)C1O (some centres undefined)
CC1C2CCC3C4CC=C5CC(N(C)C)CC[C@@]5(C)C4CC[C@@]32CN1C (some centres undefined)
C[C@]12C=CC(=O)C=C1CCC1C2C(O)C[C@]2(C)C1CC[C@]2(O)C(=O)CO (some centres undefined)
COc1ccc2c(c1)N(C[C@@H](C)CN(C)C)c1ccccc1S2
CCOC(=O)C1=CC(OC(CC)CC)C(NC(C)=O)C(N)C1 (centres undefined)
CN(C)CCc1c[nH]c2ccc(CC3COC(=O)N3)cc12 (centres undefined)
NCC1CCC(N)C(O[C@@H]2C(O)[C@H](O[C@H]3OC(CO)C(O)C(N)C3O)[C@@H](N)C[C@H]2N)O1 (some centres undefined)
OCC1O[C@H](OC2C(CO)O[C@@](O)(CO)C2O)C(O)C(O)C1O (some centres undefined)
CC1(C)OC2CO[C@]3(COS(N)(=O)=O)OC(C)(C)OC3C2O1 (some centres undefined)
CC(=O)OC1CCC2C3CCc4cc(O)ccc4C3CCC12C (centres undefined)
CN(C)CCCOC1C(C(O)CO)OC2OC(C)(C)O[C@@H]21 (some centres undefined)

Potency, active:
COC1C=CO[C@@]2(C)Oc3c(C)c(O)c4c(O)c(c(C=NN5CCN(C)CC5)c(O)c4c3C2=O)NC(=O)/C(C)=C\C=CC(C)C(O)[C@@H](C)C(O)C(C)[C@H](OC(C)=O)C1C (some centres undefined) 3980 nM
COc1ccc(CC(N)C(=O)NC2C(CO)OC(n3cnc4c(N(C)C)ncnc43)C2O)cc1 (centres undefined) 891 nM
COc1ccc2cc1Oc1ccc(cc1)CC1c3c(cc4c(c3Oc3cc5c(cc3OC)CCN(C)C5C2)OCO4)CCN1C (centres undefined) 5620 nM
COc1cc(C2c3cc4c(cc3C(O[C@@H]3OC5COC(c6cccs6)OC5C(O)C3O)C3COC(=O)C23)OCO4)cc(OC)c1O (some centres undefined) 2240 nM
